The whole screen tested about 16,000 compounds, of which about 5,100 (32%) were called active. Not shown: some 25% with an inconclusive outcome. The list shows a part of the results. A number with no mark means an inactive call. The call rests on the fitted dose curve; in most records, active means well fitted curve in the direction sought with a large enough effect; inconclusive means small, poorly fitted or top-dose-only effect, or effect the other way; inactive means no such curve, though single readings can be large or run the other way.
Molecular target: Cytochrome P450 3A4 (Homo sapiens) (UniProt P08684)
Sequence (P08684 whole entry, looked up): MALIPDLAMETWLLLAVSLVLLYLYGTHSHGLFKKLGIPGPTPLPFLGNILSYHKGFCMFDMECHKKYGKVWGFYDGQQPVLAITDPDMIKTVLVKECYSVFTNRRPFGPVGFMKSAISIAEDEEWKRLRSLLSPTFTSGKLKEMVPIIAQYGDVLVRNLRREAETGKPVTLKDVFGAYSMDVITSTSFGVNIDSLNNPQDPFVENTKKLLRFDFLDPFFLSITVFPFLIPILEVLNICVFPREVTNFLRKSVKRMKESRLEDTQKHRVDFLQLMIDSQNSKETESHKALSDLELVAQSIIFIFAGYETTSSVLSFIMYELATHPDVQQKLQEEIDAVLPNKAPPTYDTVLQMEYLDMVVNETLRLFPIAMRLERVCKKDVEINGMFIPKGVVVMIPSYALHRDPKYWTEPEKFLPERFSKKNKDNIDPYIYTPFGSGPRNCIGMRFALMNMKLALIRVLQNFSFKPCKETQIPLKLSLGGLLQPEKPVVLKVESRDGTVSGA
Experiment: Cytochrome panel assay with activity outcomes
Conditions: recombinant CYP, pro-luciferin dealkylation, luminescence, p450-cyp3a4; series mostly up to 57.1 µM; activity, negative = inhibition: at the top concentration
On the % scale 0 is the no-effect control and ±100 the full control effect.

SMILES	activity, negative = inhibition	AC50
COc1ccc2[nH]cc(CCNc3nc(-c4cccnc4)nc4ccccc34)c2c1	–	1.58 µM (active)
Oc1ccccc1CNCc1ccccc1O	-7.01% [at 11.4 µM]	–
COc1ccc(CNc2ncncc2-c2ccc(N(C)C)cc2)c(OC)c1	–	0.2 µM (active)
CCOC(=O)c1c(-c2ccc(C)cc2)csc1NC(=O)C1CC=CCC1C(=O)O (stereo not given)	-2.99% [at 2.29 µM]	–
O=C(NCC1CCCO1)C1CCC(=O)N1CCc1ccccc1 (stereo not given)	-13.8%	–
COc1ccc(NC(=O)C(F)(F)F)cc1OC	–	inactive
CCc1c(C)nc(N)n2c(SCC(=O)Nc3ccccc3)nnc12	–	17.8 µM (active)
c1ccc(-c2ccc(N3CCCC4(CCNCC4)C3)cc2)cc1	–	12.6 µM (active)
N#Cc1ccc(-c2ccccc2)nc1SCC(=O)c1cccc(Cl)c1	21.1%	–
COCCn1c(=O)c(-c2ccccc2)nc2cncnc21	-40%	–
CCc1c(C)c(C#N)c2nc3ccccc3n2c1N1CCN(c2cc(C)ccn2)CC1	-1.59%	–
O=[N+]([O-])c1ccc([C@@H](Nc2ccccc2)c2ccc3cccnc3c2O)cc1	-23.7% [at 11.4 µM]	–
CCOC(=O)Nc1ccc(S(=O)(=O)NCc2ccccc2)cc1	-5.85%	–
O=C(Nc1ccccc1)c1cc(-c2ccccc2Cl)no1	-22.5%	–
O=C(Nc1cccc(F)c1)N1CCCC2(CCNCC2)C1	–	15.8 µM (active)
COc1ccc2cc3cc(C(=O)NCCCN4CCOCC4)oc3nc2c1	–	10 µM (active)
O=C(Cn1c(-c2cscn2)nc2ccccc21)Nc1cc(F)ccc1F	–	14.1 µM (active)
C#CCCCO/N=C1/C[C@@H](O)[C@@H](O)[C@@H]2[C@@H]3C(=O)N([C@@H](C)c4ccccc4)C(=O)[C@H]3CC[C@H]12	–	3.98 µM (active)

SMILES	activity, negative = inhibition	AC50
CCOCCCNC(=O)CCS(=O)(=O)Cc1ccc(C)cc1	-15.2%	–
CC(=O)N1CCC2(CC1)CN(c1ccncc1)C2	-1.4%	–
O=C(/C=C\c1ccc2c(c1)OCO2)c1ccc(F)cc1	–	3.16 µM (active)
COc1cc(=O)n2c(n1)SCCC2	-0.256% [at 2.29 µM]	–
NS(=O)(=O)c1ccc(NCc2nc3ccccc3[nH]2)cc1	-19.2% [at 11.4 µM]	–
CC(=O)Nc1ccc(N2C(=O)CC(c3ccccc3)CC2=O)cc1	1.08% [at 2.29 µM]	–
COc1ccccc1OCCCOc1ccc([N+](=O)[O-])cc1Cl	–	14.1 µM (active)
Cc1nc2ccc(S(=O)(=O)NC(CC(C)C)C(=O)O)cc2s1 (stereo not given)	-3.56% [at 2.29 µM]	–
NC(=O)CNC(=O)[C@@H]1CC2(CC(c3cccc([N+](=O)[O-])c3)=NO2)CN1C(=O)c1ccccc1 (stereo not given in full)	8.44% [at 2.29 µM]	–
COc1ccc(-n2c(=O)cnc3cnc(N4CCOCC4)nc32)cc1	-13.4%	–
N#CC1(Nc2ccc(-c3ccc(NC4(C#N)CCCC4)cc3)cc2)CCCC1	-20.9% [at 11.4 µM]	–
Cc1ccc(-n2nc3ccc(NC(=O)c4ccc5c(c4)OCO5)cc3n2)cc1	–	8.91 µM (active)
Cc1cc(NC(=O)C2CCCCC2)nc2c1c(=O)oc1ccccc12	-4.81% [at 2.29 µM]	–
FC(F)(F)c1cnc(N2CCC(=NOCc3ccc(Cl)cc3)CC2)c(Cl)c1	1.69%	–
CCOC(=O)Cc1c(C)nc2c(C#N)c[nH]n2c1=O	-0.582%	–
Cc1ccc2cc(CCNC(=O)c3ccc(Br)o3)c(=O)[nH]c2c1	–	14.1 µM (active)
Oc1ccccc1-c1cc(-c2ccccc2)no1	1.55%	–
